These results are taken from PubChem BioAssay (NCI).

Molecules are shown by their SMILES. About 79,000 compounds went through this panel and 15% of them were active in at least one assay; those are over-represented in the sample as a whole. Unmarked numbers belong to inactive results. Activity calls are given as the source filed them. Rule as the data show it: active = growth inhibition above about 70%; inactive = the rest.

Test [1] can be described thus: NCI Yeast Anticancer Drug Screen. Data for the rad50 strain (AID 155).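 Also: 0% = growth of vehicle-only cultures of the same strain.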 The following applies: S. cerevisiae rad50 strain growth inhibition, hits give high values. The method, boiled down:
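Readout: growth inhibition relative to vehicle-treated cultures. Compound exposure was carried out in a genetically defined yeast strain deficient in DNA damage repair.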

The nature of test [2]: NCI Yeast Anticancer Drug Screen. Data for the mec2-1 strain (AID 157). As to conditions: S. cerevisiae mec2-1 strain, hits give high values. The method, boiled down:
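Test agents were screened against the mec2-1 yeast strain, with defined DNA repair or cell cycle alteration. Growth was scored as inhibition against vehicle-only controls.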

Test [3] can be described thus: NCI Yeast Anticancer Drug Screen. Data for the sgs1 mgt1 strain (AID 161).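 Also: 0% = growth of cultures given vehicle only.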 The following applies: S. cerevisiae sgs1 mgt1 strain, hits give high values. A digest of the protocol:
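Genetically altered yeast, compound exposure, growth inhibition relative to vehicle.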

The nature of test [4]: NCI Yeast Anticancer Drug Screen. Data for the cln2 rad14 strain (AID 165).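 Also: 0% = growth equal to vehicle treated cultures.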 The following applies: S. cerevisiae cln2 rad14 strain, hits give high values. A digest of the protocol:
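Growth of compound-exposed yeast (cln2 rad14 genotype) measured and expressed as inhibition relative to vehicle.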

The nature of test [5]: NCI Yeast Anticancer Drug Screen. Data for the bub3 strain (AID 167). The following applies: S. cerevisiae bub3 mutant strain, hits give high values. A digest of the protocol: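 Readout: yeast growth inhibition, expressed relative to vehicle-only wells. The test organism is a mutant strain from a panel with lesions in DNA repair or checkpoint genes.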
A short description of test [6]: NCI Yeast Anticancer Drug Screen. Data for the mlh1 rad18 strain (AID 175). The following applies: S. cerevisiae mlh1 rad18 strain growth inhibition, hits give high values. The method, boiled down:
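In this whole-cell yeast screen, a strain with altered DNA damage repair is challenged with compound, and its growth is measured against matched vehicle-treated controls.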

The mark [7] stands for this setting: at 5.0 µM (retest, dose inferred, filed as 0.5).
Where [8] appears, read: at 50.0 µM (retest, dose inferred, filed as 5.0).

`O=[n+]1c2ccccc2n([O-])c2ccccc21`: the growth inhibition was 93% (active) in test [1] (setting [7]); 98% (active) in test [1] (setting [8]); 22% in test [2] (setting [7]); 99% (active) in test [2] (setting [8]); 61% in test [3] (setting [7]); 99% (active) in test [3] (setting [8]). Besides, the growth inhibition in test [4] (setting [7]) is 18%; in test [4] (setting [8]), 98% (active); in test [5] (setting [7]) it was 0%; in test [5] (setting [8]), 99% (active); in test [6] (setting [7]), 79% (active); in test [6] (setting [8]), 98% (active).
Take `COC(=O)[CH2][Sn]([CH2]C(=O)OC)([c]1ccccc1)[c]1ccccc1`: the growth inhibition in test [1] (setting [7]) is 80% (active); in test [1] (setting [8]) it was 97% (active); in test [1] (at 50.0 µM), 88.3% (active); in test [3] (setting [7]), 77% (active); in test [3] (setting [8]) it was 99% (active); in test [3] (at 50.0 µM) it was 86.9% (active). For the same compound, the growth inhibition was 52% in test [4] (setting [7]); 99% (active) in test [4] (setting [8]); 86.7% (active) in test [4] (at 50.0 µM); 82% (active) in test [5] (setting [7]); 99% (active) in test [5] (setting [8]); 84.4% (active) in test [5] (at 50.0 µM). The growth inhibition in test [6] (setting [7]) is 86% (active); in test [6] (setting [8]), 97% (active); in test [6] (at 50.0 µM), 92% (active).
Consider `CCCCCCCNC(=O)CI`, for which the growth inhibition was 42% in test [1] (setting [7]); 99% (active) in test [1] (setting [8]); 13% in test [2] (setting [7]); 100% (active) in test [2] (setting [8]); 33% in test [3] (setting [7]); 100% (active) in test [3] (setting [8]). The growth inhibition was 9% in test [4] (setting [7]); 94% (active) in test [4] (setting [8]); 52% in test [5] (setting [7]); 100% (active) in test [5] (setting [8]); 23% in test [6] (setting [7]); 99% (active) in test [6] (setting [8]).
Turning to `CCOC(=O)c1cc(N(CCCl)CCCl)ccc1OC(=O)CC`, the growth inhibition in test [1] (at 50.0 µM) is 3.95%; in test [2] (at 50.0 µM) it was -6.9%; in test [3] (at 50.0 µM) it was 19.7%; in test [4] (at 50.0 µM), -32.2%; in test [5] (at 50.0 µM) it was 5.85%.
`CCOC(=O)C(Br)C(C)Br` (centres undefined): the growth inhibition in test [1] (at 50.0 µM) is -13.4%; in test [2] (at 50.0 µM), -39.5%; in test [3] (at 50.0 µM) it was -23.1%; in test [4] (at 50.0 µM), 7.1%; in test [5] (at 50.0 µM), -9.65%; in test [6] (at 50.0 µM), -22.5%.
Consider `C(=NC1CCCCC1)c1c[nH]c2ccccc12`, for which the growth inhibition was -24.9% in test [1] (at 50.0 µM); -39.6% in test [2] (at 50.0 µM); -5.05% in test [3] (at 50.0 µM); 4.7% in test [4] (at 50.0 µM); -27.5% in test [5] (at 50.0 µM); -17.8% in test [6] (at 50.0 µM).
Regarding `CC1C2Cc3ccc(O)cc3C1(C)CCN2C` (centres undefined), the growth inhibition in test [1] (at 50.0 µM) was 37%; in test [2] (at 50.0 µM), 29.6%; in test [3] (at 50.0 µM), 30.6%; in test [4] (at 50.0 µM), 17.6%; in test [5] (at 50.0 µM), 35%.
For `C=CCc1cc(C=C(C#N)C#N)cc(OC)c1O`, the growth inhibition in test [1] (at 50.0 µM) was -0.15%; in test [2] (at 50.0 µM) it was -2.85%; in test [3] (at 50.0 µM), 10.7%; in test [4] (at 50.0 µM) it was 23.1%; in test [5] (at 50.0 µM) it was 9.05%.
For `CC1(C)OP23(NC(=O)OC2(C(F)(F)F)c2ccccc2O3)OC1(C)C` (centres undefined), the growth inhibition in test [1] (at 50.0 µM) is -14.6%; in test [2] (at 50.0 µM), -13.5%; in test [3] (at 50.0 µM), -40.5%; in test [4] (at 50.0 µM) it was -4.1%; in test [5] (at 50.0 µM), -41.6%; in test [6] (at 50.0 µM) it was -27.4%.
Consider `CC1=CC(=O)C=CC1=O`, for which the growth inhibition is 39.1% in test [1] (at 50.0 µM); 52.3% in test [2] (at 50.0 µM); 28.9% in test [3] (at 50.0 µM); 12.4% in test [4] (at 50.0 µM); 11.3% in test [5] (at 50.0 µM); 55.4% in test [6] (at 50.0 µM).
As for `CCCCCCNCCc1cnc[nH]1`, the growth inhibition in test [1] (at 50.0 µM) was 12.8%; in test [2] (at 50.0 µM), 3.1%; in test [3] (at 50.0 µM) it was 15%; in test [4] (at 50.0 µM), 17.5%; in test [5] (at 50.0 µM), 2.75%; in test [6] (at 50.0 µM), -68.7%.
